In PubChem BioAssay (NCI):
About 79,000 compounds went through this panel and 15% of them were active in at least one assay; those are over-represented in the sample as a whole. No stated cut-off is given here; in the data, active means growth inhibition above about 70%; inactive means the rest.

How the values were obtained:
[1] = NCI Yeast Anticancer Drug Screen. Data for the rad50 strain (AID 155);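 further: 0% = growth of vehicle-only cultures of the same strain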; details: S. cerevisiae rad50 strain growth inhibition; at 50.0 µM; stronger effect = higher value
Outline: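 Inhibition values express reduced yeast growth in compound-treated cultures relative to vehicle-treated controls.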

[2] = NCI Yeast Anticancer Drug Screen. Data for the mec2-1 strain (AID 157); details: S. cerevisiae mec2-1 strain, at 50.0 µM, stronger effect = higher value
Outline: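 Cells of the genetically defined mec2-1 yeast strain are incubated with test compound. Inhibition of growth is calculated against vehicle-treated controls.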

[3] = NCI Yeast Anticancer Drug Screen. Data for the sgs1 mgt1 strain (AID 161);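 further: 0% = growth of cultures given vehicle only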; details: S. cerevisiae sgs1 mgt1 strain, at 50.0 µM, stronger effect = higher value
Outline: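 Mutant yeast exposed to compound; growth scored against vehicle-only wells.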

[4] = NCI Yeast Anticancer Drug Screen. Data for the bub3 strain (AID 167); details: S. cerevisiae bub3 mutant strain, at 50.0 µM, stronger effect = higher value
Outline: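 Steps: expose the mutant yeast strain to compound; grow alongside vehicle-treated cultures; measure growth; express inhibition against the vehicle cultures.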

[5] = NCI Yeast Anticancer Drug Screen. Data for the mlh1 rad18 strain (AID 175); details: S. cerevisiae mlh1 rad18 strain growth inhibition; at 50.0 µM; stronger effect = higher value
Outline: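 Compound-treated yeast growth, normalised to vehicle controls. Strain bears defined DNA repair mutations.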

[6] = NCI Yeast Anticancer Drug Screen. Data for the cln2 rad14 strain (AID 165);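 further: 0% = growth equal to vehicle treated cultures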; details: S. cerevisiae cln2 rad14 strain, at 50.0 µM, stronger effect = higher value
Outline: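 The screen exposed genetically defined yeast (cln2 rad14) to test compounds and scored growth inhibition relative to vehicle-treated controls.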

Measured: growth inhibition

COC(=O)c1cc(-c2ccc(Cl)c(Cl)c2)[nH]c(=O)c1C#N
inactive: [1] -16.9% | [2] -18.9% | [3] -27.9% | [4] -21.9% | [5] 18.6%

CCOC(=O)c1ccc(Nc2sc(C(=O)c3cccc([N+](=O)[O-])c3)c(N)c2C#N)cc1
inactive: [1] -9.95% | [2] -9.95% | [3] -0.95% | [6] 5.75% | [5] 0.55%

CCn1c(=O)n(C)c2c(=O)n(C)c(=O)n(C)c21
inactive: [1] 21.6% | [2] -3.8% | [3] -13.3% | [4] 1.4%

Sc1ccc(Nc2c3ccccc3nc3ccccc23)cc1
inactive: [1] 28.4% | [2] 33.6% | [3] 14.9% | [4] 25.6% | [5] 54.6%

O=C1C=CC2=C3c4cc(O)c(O)cc4CC3(O)COC2=C1O (stereo unspecified)
inactive: [1] -40.6% | [2] -45.4% | [3] -9.1% | [4] -5.7% | [5] -32%

Cc1cc(N)ccc1-c1ccc(N)cc1C
inactive: [1] -3% | [2] -6.45% | [3] 4.45% | [4] -23.1% | [5] 37.8%

COC(=O)c1ccccc1N(C)C
inactive: [1] 0.55% | [2] -11.2% | [3] -3.8% | [4] 2.65% | [5] 0.9%

COc1ccc(C(C)C=O)cc1 (stereo unspecified)
inactive: [1] 5.55% | [2] -14.8% | [3] -30.3% | [6] -51.5% | [5] 2.3%

O=P(O)(O)OCC(O)CO (stereo unspecified)
inactive: [1] -4.6% | [2] -7.3% | [3] 8.95% | [4] -22.1% | [5] -10.5%

C=CCCCCCCCCCOC(C)=O
inactive: [1] -14.3% | [2] -41.1% | [3] -20.4% | [4] -2.8% | [5] 8.25%

Cc1cccc([N+](=O)[O-])c1Cl
inactive: [1] -39.2% | [2] -72.5% | [3] -36.5% | [4] -30.8% | [5] -17.6%

CCC(O)CC(CC)CO (stereo unspecified)
inactive: [1] -4.1% | [2] -2.7% | [3] 4.4% | [4] -12.2% | [5] -10.1%

COc1cc2c3c(n(C)c(=O)c2cc1OC)-c1cc2c(cc1C3=O)OCO2
inactive: [1] 8.35% | [2] -15.2% | [3] -1.5% | [6] 53.3% | [5] -16.1%

NC(=S)N/N=C/c1ccc(N)cc1
inactive: [1] 7.2% | [2] -2.35% | [3] 0.9% | [4] 2.35% | [5] 7.5%

CCOC(=O)c1ccc(NC(=S)P(=O)(c2ccccc2)c2ccccc2)cc1
inactive: [1] 41.5% | [2] 10.2% | [3] 42.8% | [4] 14.9% | [5] 39.8%

Cc1ccc(/C(C#N)=C/c2ccc3c(c2)OCO3)cc1
inactive: [1] 23.6% | [2] 25.5% | [3] 26.3% | [4] 47.8% | [5] 21.2%

COc1cc(CN)ccc1O
inactive: [1] 1.65% | [2] -6.25% | [3] -8.75% | [6] 10.7% | [5] 12.2%

CSC(=N\N=C\c1ccc(N(C)C)cc1)/N=C/N(C)C
inactive: [1] -4.3% | [2] -8.15% | [3] 6.05% | [4] 18.6% | [5] 25.1%

CC1=CC(=O)c2ccccc2C1=O
inactive: [1] 14.4% | [2] 15.3% | [3] 0.1% | [4] 25.6% | [5] 18.2%

CCCC(C)OCC(=O)O (stereo unspecified)
inactive: [1] 31.6% | [2] -3.4% | [3] 1.55% | [4] -1.25% | [5] -7.1%

Nc1ccccc1SC(CC(=O)c1ccccc1)c1c(Cl)cccc1Cl (stereo unspecified)
inactive: [1] -11.5% | [2] -9.65% | [3] 2.1% | [4] 2.85% | [5] 16.7%

CC1=CC(C)(C)NC(=S)N1c1ccc(S(=O)(=O)O)c2cccc(S(=O)(=O)O)c12
inactive: [1] -4.8% | [2] -5.25% | [3] -13.1% | [4] 4.3%

NCCC(=O)c1ccc(Cl)cc1
inactive: [1] 45.4% | [2] -10.4% | [3] 6.8% | [6] 4.45% | [5] 19.8%

C/C(=N/NC(N)=O)c1ccco1
inactive: [1] 1.1% | [2] -1.05% | [3] -3.55% | [4] 1.95% | [5] -3.55%

COC(=O)Nc1cccc(Cl)c1OC
inactive: [1] 8.6% | [2] -21.4% | [3] 0.45% | [6] 2.05% | [5] -6.55%

COc1ccc(C(=O)C(Br)C(Br)C(=O)O)cc1 (stereo unspecified)
inactive: [1] 24.6% | [2] 24.4% | [3] 6.35% | [6] -64.7% | [5] 38.9%

CCCC(=O)c1cc(C)ccc1OC
inactive: [1] -2.15% | [2] 0.15% | [3] -9.85% | [4] 6.6% | [5] -3.2%

O=C1C=CC(=O)N1c1ccc(I)cc1Cl
inactive: [1] 29.9% | [2] 18.3% | [3] 44.1% | [6] 23.8% | [5] 22.1%

CN(C)CCN(C)CC(C)(C)C(=O)/C=C/c1ccc(Cl)cc1
inactive: [1] 27.9% | [2] 3% | [3] 9% | [4] 19.7% | [5] 31.8%

CC(=O)Cc1cc(-c2cc(CC(C)=O)[nH]n2)n[nH]1
inactive: [1] -45.1% | [2] -22.1% | [3] -24.1% | [6] -25.5% | [5] -5%

COc1ccc(-c2cc3c(nn2)-c2ccccc2C3=O)cc1
inactive: [1] 1.1% | [2] -16.7% | [6] -10.4% | [4] -19.1% | [5] 5.45%

O=[N+]([O-])c1ccc(S(=O)(=O)NN=C2CCCCC2)cc1
inactive: [1] 19.9% | [2] 13.2% | [6] -31% | [4] 8.85% | [5] 37.8%

C/C(=N\NC(=O)c1ccccc1N)c1ccccc1O
inactive: [1] 6.15% | [2] -7.75% | [3] 26.6% | [5] 21.7%

COc1cc2c(cc1O)CC[C@@H]1C2CC[C@@]2(C)C1CC[C@@H]2O (stereo partly specified)
inactive: [1] -11.6% | [2] -13.4% | [6] -26.6% | [4] -13.8% | [5] 18.3%

CC(=O)OCC(=O)[C@@]1(O)CC[C@H]2[C@@H]3CC[C@@H]4C[C@H](O)CC[C@]4(C)[C@H]3C(=O)C[C@@]21C
inactive: [1] 19.7% | [2] 7.15% | [6] 7.75% | [4] -2.85% | [5] 20.6%

Cc1cc(C)c(N)c(S(=O)(=O)O)c1
inactive: [1] -0.7% | [2] -6.45% | [6] -63% | [4] 11.2% | [5] -13.7%

CN(C)CCN(Cc1ccccc1)c1ccccc1
inactive: [1] -16.1% | [2] -41.6% | [6] -10.7% | [4] -20.8% | [5] -12%

Clc1ccc(-c2nnc(-c3cccc4ccccc34)o2)cc1
inactive: [1] -22.9% | [2] -56.9% | [6] 0.15% | [4] -19.6% | [5] -24.6%

NCC(=O)CCC(=O)O
inactive: [1] 6.3% | [2] -3.7% | [6] -4.95% | [4] -0.85% | [5] -1.4%

COC(=O)c1[nH]c(=O)c(C#N)c(C(=O)OC)c1C(=O)c1ccccc1
inactive: [1] 5% | [2] -6.4% | [6] 19.2% | [4] -25.1% | [5] 12%

Nc1ccc(C(=O)c2ccc(N)c(Br)c2)cc1Br
inactive: [1] 15% | [2] -0.85% | [6] -77.9% | [4] 43.3%

O=[N+]([O-])c1ccccc1S(=O)c1ccccc1[N+](=O)[O-]
inactive: [1] 16.1% | [2] 21.6% | [6] 20.9% | [4] 39.2% | [5] 14.7%
